9 compounds from PubChem BioAssay (NCI) can be followed below.

Compounds without any hit were thinned out: in the full panel of roughly 83,000, 20% have a hit.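 In brief: 96-well plates, 48 h treatment, single concentration, percent growth endpoint.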 Unmarked numbers belong to inactive results. Activity calls are given as the source filed them. Rule for the calls: active = growth percent below 10; inactive = the rest.

Among the test systems are SK-MEL-2 melanoma; SN12C renal; UO-31 renal; TK-10 renal; ACHN renal; A498 renal; CCRF-CEM leukemia; RPMI-8226 leukemia; OVCAR-5 ovarian; OVCAR-4 ovarian; SK-OV-3 ovarian; OVCAR-3 ovarian; HS 578T breast; NCI/ADR-RES ovarian; CAKI-1 renal; MOLT-4 leukemia; SR leukemia; IGROV1 ovarian; OVCAR-8 ovarian; EKVX NSCLC.
Holding throughout (assay): NCI-60 one-dose screen, 48 h (100 = growth as untreated, 0 = no growth, -100 = all killed)
Common to all, as to conditions: 10 µM unless noted

On to `COc1cc2ccc(C(C)=O)cc2cc1OC`, for which the growth in the experiment on SK-MEL-2 melanoma is 108%; with SN12C renal it was 95.1%; in the experiment with UO-31 renal, 72.4%; in the experiment with TK-10 renal it was 138%; in the experiment with ACHN renal it was 91.9%; with A498 renal it was 65%. Besides, the growth in the experiment with CCRF-CEM leukemia is 118%; in the experiment on RPMI-8226 leukemia it was 105%; with OVCAR-5 ovarian, 92.3%; in the experiment with OVCAR-4 ovarian, 120%; in the experiment on SK-OV-3 ovarian, 95.6%; in the experiment with OVCAR-3 ovarian, 100%. For the same compound, the growth with HS 578T breast is 97.1%; with NCI/ADR-RES ovarian it was 103%.
For the compound `COc1cc2c(cc1OC)-c1cc(OC)c(OC)cc1C(CN(C)C)C2` (centres undefined), the growth is 29% [100 µM] in the experiment with SK-MEL-2 melanoma; 43.7% [100 µM] in the experiment with SN12C renal; 68.1% [100 µM] with UO-31 renal; 65.7% [100 µM] in the experiment on TK-10 renal; 44.6% [100 µM] in the experiment on ACHN renal; 11.6% [100 µM] in the experiment on CAKI-1 renal. For the same compound, the growth is 52.6% [100 µM] in the experiment with A498 renal; 103% [100 µM] with MOLT-4 leukemia; 53.9% [100 µM] in the experiment with SR leukemia; 67.7% [100 µM] in the experiment on RPMI-8226 leukemia; 86% [100 µM] in the experiment on OVCAR-5 ovarian; -20.7% [100 µM] (active) in the experiment on OVCAR-4 ovarian. The growth with SK-OV-3 ovarian is 6.96% [100 µM] (active); with IGROV1 ovarian, 60.7% [100 µM]; with OVCAR-3 ovarian, 59.9% [100 µM]; with HS 578T breast, 10.3% [100 µM]; with NCI/ADR-RES ovarian, 26.9% [100 µM].
As to `Cc1cc(Nc2c3ccccc3nc3ccccc23)ccc1NS(C)(=O)=O`, the growth in the experiment on SK-MEL-2 melanoma was 40.7%; with SN12C renal it was 39.6%; in the experiment with UO-31 renal, 22.7%; in the experiment on TK-10 renal, 56%; in the experiment with ACHN renal, 9.04% (active); with CAKI-1 renal, 29%. For the same compound, the growth in the experiment with A498 renal was 24.2%; in the experiment on MOLT-4 leukemia, 2.33% (active); with SR leukemia, -6.9% (active); with RPMI-8226 leukemia, 31.2%; in the experiment with OVCAR-5 ovarian, 27.5%; in the experiment on OVCAR-4 ovarian, 48.1%. Also, the growth is 43.5% in the experiment on SK-OV-3 ovarian; 25.5% with IGROV1 ovarian; 46.6% with OVCAR-3 ovarian; 52.4% in the experiment with HS 578T breast; 57.7% in the experiment on NCI/ADR-RES ovarian.
Turning to `CCOC(=O)C(CCCCC(NC(C)=O)(C(=O)OCC)C(=O)OCC)(NC(C)=O)C(=O)OCC`, the growth with SK-MEL-2 melanoma is 95.9%; in the experiment on SN12C renal it was 101%; in the experiment with UO-31 renal, 87.3%; in the experiment with TK-10 renal, 97.9%; with ACHN renal it was 104%; in the experiment with CAKI-1 renal it was 104%. Further, the growth in the experiment on A498 renal is 115%; in the experiment with MOLT-4 leukemia it was 109%; in the experiment on SR leukemia, 99.8%; with RPMI-8226 leukemia, 103%; with OVCAR-8 ovarian, 107%; in the experiment with OVCAR-5 ovarian it was 103%. Further, the growth was 107% in the experiment on OVCAR-4 ovarian; 96.9% in the experiment with SK-OV-3 ovarian; 106% with IGROV1 ovarian; 107% in the experiment on OVCAR-3 ovarian; 104% with HS 578T breast; 98.4% in the experiment with NCI/ADR-RES ovarian.
In the case of `N=C(N)c1ccc(-c2ccc(-c3ccco3)o2)cc1F`, the growth with SK-MEL-2 melanoma was -66.8% (active); in the experiment on SN12C renal, 39.8%; with TK-10 renal, 7.98% (active); in the experiment with ACHN renal it was 12.2%; with CAKI-1 renal, 23.1%; in the experiment with A498 renal it was 11.6%. In addition, the growth with MOLT-4 leukemia is 0.311% (active); with SR leukemia it was -9.28% (active); in the experiment with RPMI-8226 leukemia, -23.2% (active); with OVCAR-8 ovarian, 45%; in the experiment on OVCAR-5 ovarian it was 17.8%; with OVCAR-4 ovarian, 42%. In addition, the growth was 40.1% with SK-OV-3 ovarian, 11.9% in the experiment with IGROV1 ovarian, 48.8% in the experiment on HS 578T breast and 45.2% in the experiment with NCI/ADR-RES ovarian.
As for `Cc1ccc(NC(=O)c2sc3nc4c(cc3c2N)C(=O)CCC4)cc1Cl`, the growth in the experiment with SK-MEL-2 melanoma is 112%; in the experiment with EKVX NSCLC, 86.2%; in the experiment with TK-10 renal, 96.5%; in the experiment on ACHN renal it was 109%; with CAKI-1 renal, 85.9%; in the experiment with A498 renal, 97.9%. Besides, the growth with CCRF-CEM leukemia is 104%; in the experiment with MOLT-4 leukemia, 108%; with SR leukemia it was 105%; in the experiment on RPMI-8226 leukemia it was 105%; with OVCAR-8 ovarian, 103%; with SK-OV-3 ovarian, 114%. Moreover, the figures for the growth in the experiment on HS 578T breast and in the experiment on NCI/ADR-RES ovarian were 113% and 104%, respectively.
As to `COc1ccc(/C=N/NC(N)=S)c(OC)n1`, the growth is 94% with SK-MEL-2 melanoma; 98.5% in the experiment with SN12C renal; 95.2% with UO-31 renal; 112% with TK-10 renal; 100% in the experiment on ACHN renal; 113% in the experiment on CAKI-1 renal. The growth in the experiment on A498 renal is 99.1%; with MOLT-4 leukemia, 90.8%; in the experiment on SR leukemia, 88.3%; with RPMI-8226 leukemia it was 94.8%; in the experiment with OVCAR-8 ovarian, 97.7%; with OVCAR-5 ovarian, 109%. Further, the growth in the experiment on OVCAR-4 ovarian is 93.9%; with SK-OV-3 ovarian, 114%; in the experiment on IGROV1 ovarian, 100%; in the experiment on OVCAR-3 ovarian, 111%; with HS 578T breast, 103%; in the experiment on NCI/ADR-RES ovarian, 109%.
Consider `CN(C)CC(=O)c1ccc2cc(Br)c3ccccc3c2c1`, for which the growth with SK-MEL-2 melanoma is 61.3%; in the experiment on EKVX NSCLC, 89.7%; in the experiment on TK-10 renal, 72.7%; in the experiment on ACHN renal, 59.7%; with CAKI-1 renal, 75.4%; in the experiment with A498 renal, 42.2%. Also, the growth is 71.3% with CCRF-CEM leukemia; 40.3% in the experiment on MOLT-4 leukemia; 13.4% in the experiment with SR leukemia; 46.9% in the experiment with RPMI-8226 leukemia; 57.9% in the experiment with OVCAR-8 ovarian; 83.7% in the experiment on OVCAR-5 ovarian. Besides, the growth with OVCAR-4 ovarian was 72.2%; with SK-OV-3 ovarian it was 69.7%; in the experiment on IGROV1 ovarian, 38.5%; with OVCAR-3 ovarian, 85.8%; in the experiment with HS 578T breast, 55.4%; in the experiment on NCI/ADR-RES ovarian it was 72.8%.
Take `CCCCCc1c(C)[nH]c(/C=C2\N=C(c3ccc[nH]3)C=C2Oc2ccc(OC)cc2)c1C`: the growth in the experiment on SK-MEL-2 melanoma is -74.4% [100 µM] (active); in the experiment with SN12C renal, -88.6% [100 µM] (active); in the experiment on UO-31 renal, -75.7% [100 µM] (active); in the experiment on TK-10 renal, -60.2% [100 µM] (active); in the experiment on ACHN renal, -59.8% [100 µM] (active); in the experiment with CAKI-1 renal, -73.9% [100 µM] (active). Further, the growth in the experiment on A498 renal was -89.3% [100 µM] (active); in the experiment on MOLT-4 leukemia, -34% [100 µM] (active); with SR leukemia it was -9.14% [100 µM] (active); in the experiment on RPMI-8226 leukemia it was -37.7% [100 µM] (active); in the experiment on OVCAR-5 ovarian, -65.3% [100 µM] (active); with OVCAR-4 ovarian it was -99.7% [100 µM] (active). Moreover, the growth in the experiment on SK-OV-3 ovarian is -63.2% [100 µM] (active); in the experiment on IGROV1 ovarian, -70.6% [100 µM] (active); in the experiment with OVCAR-3 ovarian it was -95% [100 µM] (active); with HS 578T breast, 0.631% [100 µM] (active); in the experiment with NCI/ADR-RES ovarian, -78% [100 µM] (active).
